Source: PubChem BioAssay (EPA / NIEHS)
Where “and” joins values, the source holds several entries; their conditions need not be identical. Equal entries are not always repeated. Some structures have more than one record in an assay (separate samples or runs), and their calls can disagree. Calls of active or inactive are those of the source. Rule for the calls: active = hit-call score of the fitted dose curve at least 0.9, where 1 is the maximum; inactive = score below 0.9.

Legend:
[1] = ATG_CRE_CIS: Attagene CIS-FACTORIAL HepG2 Assay for human cAMP Responsive Element (CRE) binding protein 3 (AID 2282926); conditions: HepG2 CRE cis-reporter, Attagene multiplexed mRNA; actives raise or lower the signal
How it was run: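 HepG2 cells transiently transfected with a multiplexed reporter library (CRE-driven unit among them) were dosed for 24 h. Reporter mRNA was quantified by RT-PCR, fluorescent labelling, HpaI digestion and capillary electrophoresis, with bidirectional fitting against DMSO baseline.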

[2] = target: CCAAT/enhancer-binding protein beta (Homo sapiens) (UniProt P17676); test: ATG_C_EBP_CIS: Attagene CIS-FACTORIAL HepG2 Assay for human CCAAT/Enhancer Binding Protein (C/EBP) beta (AID 2282927); conditions: HepG2 Attagene cis-factorial transcription factor reporter; actives raise or lower the signal
How it was run: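 Endogenous transcription factor activity in human liver HepG2 cells is inferred from induction of a CEBPB-linked reporter mRNA. Exposure lasts 24 h; activity is fitted in both directions relative to DMSO.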

Chain of CCAAT/enhancer-binding protein beta (Homo sapiens) (P17676 whole entry, looked up): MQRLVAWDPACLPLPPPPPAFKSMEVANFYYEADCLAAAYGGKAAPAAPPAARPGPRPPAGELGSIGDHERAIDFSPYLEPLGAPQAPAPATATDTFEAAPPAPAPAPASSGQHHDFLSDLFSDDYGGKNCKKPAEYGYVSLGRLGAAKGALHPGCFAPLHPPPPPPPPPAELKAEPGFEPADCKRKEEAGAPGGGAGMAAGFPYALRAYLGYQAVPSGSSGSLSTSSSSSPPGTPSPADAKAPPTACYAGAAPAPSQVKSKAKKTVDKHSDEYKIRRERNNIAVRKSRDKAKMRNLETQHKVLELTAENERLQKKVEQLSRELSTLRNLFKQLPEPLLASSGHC

Compound | outcome [1] | outcome [2] | AC50 [2] | AC50 [1]
CCc1cccc(CC)c1N(COC)C(=O)CS(=O)(=O)O | inactive | inactive |  | 
C[C@]12CC[C@@H]3c4ccc(O)cc4CC[C@H]3[C@@H]1C[C@@H](O)[C@@H]2O | inactive | inactive |  | 
O=C1OC2(c3ccccc31)c1cc(I)c(O)c(I)c1Oc1c2cc(I)c(O)c1I | inactive | inactive |  | 
CCOCCOCC | inactive | inactive |  | 
Clc1ccc2c(Cl)ccnc2c1 | inactive | inactive |  | 
CNNCc1ccc(C(=O)NC(C)C)cc1 | inactive | inactive |  | 
O=CC(F)(F)C(F)(F)C(F)(F)F | inactive | inactive |  | 
FCOC(C(F)(F)F)C(F)(F)F | inactive | inactive |  | 
COC(O)c1ccccc1 (centres undefined) | inactive | inactive |  | 
CCCCCCC(C)(C)C(=O)O | inactive | inactive |  | 
CCCCC(CC)C(=O)OCCOCCOCCOCCOC(=O)C(CC)CCCC (centres undefined) | inactive | inactive |  | 
CCC1CO1 (centres undefined) | inactive | inactive |  | 
O=C(F)C(F)(F)C(F)(F)C(F)(F)C(=O)F | inactive | inactive |  | 
CCCCCCCCCCCC[N+](C)(C)CCCCCCCCCCCC | inactive |  | 16.4 µM (active) | 
Clc1ccc(Nc2nnc(Cc3ccncc3)c3ccccc23)cc1 | inactive | inactive |  | 
c1ccc(CNc2ncnc3c2ncn3C2CCCCO2)cc1 (centres undefined) | inactive | inactive |  | 
CCCCc1ccc2ccccc2c1S(=O)(=O)O | inactive | inactive |  | 
COc1cc(OC)nc(NC(=O)NS(=O)(=O)Nc2ccccc2C(=O)N(C)C)n1 | inactive | inactive |  | 
OCCN1CN(CCO)CN(CCO)C1 |  | inactive |  | 145 µM (active)
O=P(O)(O)CCC(F)(F)C(F)(F)C(F)(F)C(F)(F)C(F)(F)C(F)(F)C(F)(F)C(F)(F)F | inactive | inactive |  | 
CCCCCCOC(=O)c1ccc(O)cc1 |  | inactive |  | 44.2 µM (active)
Nc1ccn([C@@H]2O[C@H](CO)[C@@H](O)C2O)c(=O)n1 (some centres undefined) | inactive | inactive |  | 
C=Cc1ccc(O)c(OC)c1 | inactive | inactive |  | 
CC1=CC(=O)c2ccccc2C1=O | inactive | inactive |  | 
CCCCCCCC(OC)OC | inactive | inactive |  | 
C=COC(=O)C(C)(C)CCCCCC | inactive | inactive |  | 

Compound | outcome [1] | outcome [2] | AC50 [2] | AC50 [1]
O=S(=O)(O)c1ccccc1 | inactive | inactive |  | 
CC1COCc2cc3c(cc21)C(C)(C)C(C)C3(C)C (centres undefined) | inactive | inactive |  | 
COC(=O)C(F)(F)C(F)(F)C(F)(F)F | inactive | inactive |  | 
COc1ccccc1NC(=O)c1cc2ccccc2cc1O |  | inactive |  | 31.6 µM (active)
C[C@]12CC[C@@H]3c4ccc(O)cc4CC[C@H]3[C@@H]1CC[C@@H]2OC(=O)CCC1CCCC1 | inactive |  | 137 µM (active) | 
Cn1sccc1=O |  |  | 161 µM (active) | 154 µM (active)
CCCC=O | inactive | inactive |  | 
Cc1ccccc1OCC(=O)O | inactive | inactive |  | 
CCC(C)c1nccnc1OC (centres undefined) | inactive | inactive |  | 
c1ccc2c(c1)CCC2 | inactive | inactive |  | 
CC(=O)CC(C)C | inactive | inactive |  | 
CCN(CCC#N)c1ccccc1 | inactive | inactive |  | 
CCO[Si](CCC1CCC2OC2C1)(OCC)OCC (centres undefined) | inactive | inactive |  | 
CCCCCCCCCCCCCCCCCC[N+](C)(C)Cc1ccccc1 | inactive |  | 75.8 µM (active) | 
O=C(CC(=O)C(F)(F)C(F)(F)C(F)(F)F)c1cccs1 |  | inactive | 66 µM (active) | 44.6 µM (active) and 67.1 µM (active)
O=S(=O)(c1ccc(OCc2ccccc2)cc1)c1ccccc1O |  |  | 23.1 µM (active) | 14.9 µM (active)
FC(F)(F)C1(F)C(F)(F)C(F)(F)C(F)(F)C(F)(C(F)(F)F)C1(F)F (centres undefined) | inactive | inactive |  | 
COc1cccc(O)c1 | inactive | inactive |  | 
O=C(Nc1cccc([N+](=O)[O-])c1)c1cc2ccccc2cc1O | inactive | inactive |  | 
NNC(=O)CCCCC(=O)NN | inactive | inactive |  | 
FC(F)=C(F)C(F)(F)C(F)(F)C(F)(F)C(F)F | inactive | inactive |  | 
CC1CNCC(C)O1 (centres undefined) | inactive | inactive |  | 
Cc1ccc(C)c(S(=O)(=O)O)c1 | inactive | inactive |  | 
CCOC(=O)CN[C@@H](C(=O)N1CC[C@H]1C(=O)NCc1ccc(/C(N)=N/O)cc1)C1CCCCC1 | inactive | inactive |  | 
COCC1CCC(CO)CC1 (centres undefined) | inactive | inactive |  | 
Cc1ccc(C(=O)c2ccccc2)cc1 | inactive | inactive |  | 

Compound | outcome [1] | outcome [2] | AC50 [2] | AC50 [1]
O=C1OC(=O)c2cc(-c3ccc4c(c3)C(=O)OC4=O)ccc21 | inactive | inactive |  | 
O=C(OC(=O)C(F)(F)C(F)(F)F)C(F)(F)C(F)(F)F | inactive | inactive |  | 
O=C1c2ccc(O)c(O)c2C(=O)c2c(O)ccc(O)c21 | inactive | inactive |  | 
Cc1cc(C(C)(C)C)c(O)c(C(C)(C)C)c1 | inactive | inactive | 14.6 µM (active) | 
c1cc[nH]c1 | inactive | inactive |  | 
Oc1cc2ccccc2cc1O | inactive | inactive |  | 
CCC(=O)C=Cc1ccc(OC)cc1 | inactive | inactive |  | 
O=C(O)C(F)(F)OC(F)(F)C(F)(F)OC(F)(F)C(F)(F)OC(F)(F)C(F)(F)C(F)(F)C(F)(F)F |  | inactive |  | 37.7 µM (active) and 27.1 µM (active)
FC(F)(F)C(F)(F)C(F)(F)C(F)(F)I | inactive | inactive |  | 
Brc1ccc(Oc2ccc(Br)cc2Br)cc1 | inactive | inactive |  | 
Oc1c(Cl)cc(Cl)cc1Sc1cc(Cl)cc(Cl)c1O | inactive | inactive |  | 
NS(=O)(=O)O | inactive | inactive |  | 
CCOC(C)=O | inactive | inactive |  | 
CCCCCCCCCCCC | inactive | inactive |  | 
FC(F)(F)C1(F)C(F)(F)C(F)(F)C(F)(F)C1(F)F | inactive | inactive |  | 
CC(C)[C@@H]1CC[C@@H](C)C[C@H]1O | inactive | inactive |  | 
Cc1cc(Cc2cc(C)cc(C(C)(C)C)c2O)c(O)c(C(C)(C)C)c1 |  |  | 31.8 µM (active) | 23.7 µM (active)
Nc1cc(Cl)c(-c2cc(Cl)c(N)cc2Cl)cc1Cl | inactive | inactive |  | 
O=P(O)(O)CCC(F)(F)C(F)(F)C(F)(F)C(F)(F)C(F)(F)C(F)(F)F | inactive | inactive |  | 
O=C(O)CCC(F)(F)C(F)(F)C(F)(F)C(F)(F)C(F)(F)F | inactive | inactive |  | 
CCC(C)c1ccccc1O (centres undefined) | inactive | inactive |  | 
NCc1cccc(CN)c1 | inactive | inactive |  | 
CC(C)(O)C(=O)c1ccccc1 | inactive | inactive |  | 
CCOC(OCC)C(=O)c1ccccc1 | inactive | inactive |  | 
